Test systems include SR leukemia; RPMI-8226 leukemia; OVCAR-8 ovarian; OVCAR-5 ovarian; OVCAR-4 ovarian; SK-OV-3 ovarian; IGROV1 ovarian; OVCAR-3 ovarian; HS 578T breast; NCI/ADR-RES ovarian; T-47D breast; BT-549 breast; MDA-MB-435 melanoma; SW-620 colon; MCF7 breast; HCT-116 colon; HCC-2998 colon; KM12 colon.
Common to all, as to test: NCI-60 one-dose screen, 48 h (100 = growth as untreated, 0 = no growth, -100 = all killed)
What all share (conditions): 10 µM unless noted

Molecules are shown by their SMILES. The panel holds about 83,000 compounds, 20% with a hit somewhere; the sample as a whole holds those more often.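 96-well plates, one dose, 48 hours. Percent growth reported; active if below 10.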 Values without a mark were called inactive. Active and inactive are the calls of the source.

Turning to `Brc1ccc(-n2cc(-c3nn[nH]n3)c(-c3cccs3)n2)cc1`, the growth in the assay with SR leukemia is 110%; in the assay with RPMI-8226 leukemia, 99.3%; in the assay on OVCAR-8 ovarian it was 98.8%; in the assay with OVCAR-5 ovarian, 100%; in the assay with OVCAR-4 ovarian, 100%; with SK-OV-3 ovarian, 93.5%. Besides, the growth in the assay with IGROV1 ovarian is 93.2%; in the assay with OVCAR-3 ovarian it was 105%; in the assay with HS 578T breast, 96.3%; in the assay with NCI/ADR-RES ovarian, 107%; in the assay with T-47D breast, 95.6%; with BT-549 breast, 95.3%. Also, the growth with MDA-MB-435 melanoma was 106%; in the assay on SW-620 colon, 102%; with MCF7 breast, 90.1%; with HCT-116 colon, 91.5%; with HCC-2998 colon, 105%; in the assay on KM12 colon it was 103%.
Regarding `O=C1C(Cl)=C(Oc2ccccc2)C(=O)c2ccccc21`, the growth with SR leukemia was 48.8%; in the assay with RPMI-8226 leukemia, 35.2%; with OVCAR-8 ovarian it was 85%; in the assay on OVCAR-5 ovarian it was 118%; in the assay with OVCAR-4 ovarian, 106%; with SK-OV-3 ovarian, 103%. The growth in the assay on IGROV1 ovarian was 80.7%; in the assay on OVCAR-3 ovarian, 16%; in the assay with HS 578T breast, 31.6%; with NCI/ADR-RES ovarian, 88.6%; in the assay with T-47D breast it was -0.942% (active); in the assay with BT-549 breast it was 70.8%. Moreover, the growth with MDA-MB-435 melanoma was 108%; in the assay with SW-620 colon, 47.6%; in the assay on MCF7 breast it was 73%; in the assay with HCT-116 colon, 29.3%; in the assay on HCC-2998 colon it was 66.5%; in the assay on KM12 colon it was 27.1%.
As to `C#CCOc1ccc2ncnc(Nc3ccc(NC(=O)CCl)cc3)c2c1`, the growth with SR leukemia is -7.69% (active); with RPMI-8226 leukemia, -16.7% (active); in the assay on OVCAR-8 ovarian it was 2.5% (active); with OVCAR-5 ovarian it was 30.5%; in the assay with OVCAR-4 ovarian, -17.5% (active); in the assay on SK-OV-3 ovarian it was 22.4%. Moreover, the growth with IGROV1 ovarian is -55.3% (active); in the assay with OVCAR-3 ovarian, -38.6% (active); with HS 578T breast it was 27.6%; with NCI/ADR-RES ovarian it was 7.93% (active); in the assay with T-47D breast, 16.2%; with BT-549 breast, -19.5% (active). Moreover, the growth is 17.7% with MDA-MB-435 melanoma; -13.9% (active) in the assay with SW-620 colon; 5.26% (active) with MCF7 breast; 0.822% (active) in the assay with HCT-116 colon; 65.2% in the assay with HCC-2998 colon; 8.97% (active) in the assay on KM12 colon.
Regarding `O=C1/C(=C/c2ccc(Cl)c(Cl)c2)CN(C(=O)C(Cl)Cl)C/C1=C\c1ccc(Cl)c(Cl)c1`, the growth in the assay on SR leukemia was 4.68% (active); in the assay on RPMI-8226 leukemia, -27.9% (active); in the assay on OVCAR-8 ovarian, 0.621% (active); in the assay with OVCAR-5 ovarian, -69.1% (active); in the assay on OVCAR-4 ovarian, -16.8% (active); in the assay with SK-OV-3 ovarian, 25.2%. For the same molecule, the growth is -74.3% (active) in the assay on IGROV1 ovarian; -97.9% (active) in the assay on OVCAR-3 ovarian; -5.11% (active) in the assay on HS 578T breast; 3.64% (active) in the assay on NCI/ADR-RES ovarian; -36.7% (active) in the assay with T-47D breast; -58.5% (active) with BT-549 breast. Also, the growth was -68.7% (active) in the assay on MDA-MB-435 melanoma; -71.5% (active) in the assay on SW-620 colon; -57.7% (active) in the assay with MCF7 breast; -92.5% (active) in the assay on HCT-116 colon; -88.8% (active) in the assay on HCC-2998 colon; -71.2% (active) in the assay on KM12 colon.
In the case of `Cn1cc(-c2nonc2-c2c[nH]c3ccc(Br)cc23)c2cc(Br)ccc21`, the growth in the assay on SR leukemia was 20.5%; in the assay on RPMI-8226 leukemia it was 41.3%; with OVCAR-8 ovarian, 34%; in the assay with OVCAR-5 ovarian, 37.6%; with OVCAR-4 ovarian it was -2.18% (active); with SK-OV-3 ovarian, 53.7%. In addition, the growth in the assay on IGROV1 ovarian is 59%; in the assay on OVCAR-3 ovarian, 33.6%; in the assay on HS 578T breast, 31.6%; in the assay on NCI/ADR-RES ovarian, 36.6%; in the assay on T-47D breast it was 24.4%; in the assay with BT-549 breast, 76.8%. Besides, the growth with MDA-MB-435 melanoma is 40.3%; in the assay with SW-620 colon, 55.9%; with MCF7 breast, 26.1%; in the assay with HCT-116 colon, 22.7%; in the assay on HCC-2998 colon it was 39.8%; in the assay on KM12 colon it was 22.8%.
With `O=C1c2cccnc2C(=O)c2c1c(C(=O)NCCCN1CCCCC1)c1ccccn21`, the growth is -15.3% (active) with SR leukemia; -10.9% (active) with RPMI-8226 leukemia; -13.3% (active) with OVCAR-8 ovarian; -0.385% (active) in the assay on OVCAR-5 ovarian; -88% (active) in the assay on OVCAR-4 ovarian; -15.7% (active) with SK-OV-3 ovarian. Besides, the growth was -43.4% (active) in the assay with IGROV1 ovarian; -34.8% (active) in the assay on OVCAR-3 ovarian; 36.3% in the assay with HS 578T breast; -15.5% (active) in the assay with NCI/ADR-RES ovarian; -48.6% (active) in the assay on T-47D breast; 13.7% in the assay with BT-549 breast. Moreover, the growth in the assay with MDA-MB-435 melanoma was -80.5% (active); in the assay with SW-620 colon it was -66% (active); in the assay with MCF7 breast, -49.5% (active); with HCT-116 colon it was -57.6% (active); with HCC-2998 colon, -56.7% (active); with KM12 colon, -17.8% (active).
Take `COc1cc(OC)cc(C2=C3CC[C@@H]4[C@H](CC[C@]5(C)C(=O)CC[C@@H]45)C3=CC3C(O)c4cccnc4N4C(=O)COC234)c1` (stereo partly drawn): the growth with SR leukemia was 82.3%; in the assay on RPMI-8226 leukemia it was 96.2%; in the assay on OVCAR-8 ovarian it was 95%; in the assay with OVCAR-5 ovarian it was 95.5%; with OVCAR-4 ovarian, 87.1%; in the assay with SK-OV-3 ovarian, 116%. For the same molecule, the growth in the assay on IGROV1 ovarian was 101%; with OVCAR-3 ovarian it was 115%; in the assay with HS 578T breast, 90.1%; in the assay on NCI/ADR-RES ovarian, 105%; in the assay with T-47D breast, 107%; in the assay with BT-549 breast it was 94.7%. Besides, the growth in the assay with MDA-MB-435 melanoma is 104%; in the assay on SW-620 colon, 103%; in the assay on MCF7 breast, 103%; in the assay with HCT-116 colon, 97%; with HCC-2998 colon it was 96.6%; in the assay with KM12 colon, 102%.
Turning to `CS(=O)(=O)C1=CN(CCO)C(=O)N2CCCN=C12`, the growth is 115% in the assay on SR leukemia; 119% with RPMI-8226 leukemia; 108% in the assay on OVCAR-8 ovarian; 99.4% in the assay on OVCAR-5 ovarian; 115% in the assay on OVCAR-4 ovarian; 97.5% in the assay with SK-OV-3 ovarian. The growth was 102% in the assay on IGROV1 ovarian; 105% in the assay with OVCAR-3 ovarian; 97% in the assay with HS 578T breast; 106% in the assay on NCI/ADR-RES ovarian; 102% in the assay on T-47D breast; 102% in the assay on BT-549 breast. Moreover, the growth in the assay with MDA-MB-435 melanoma was 102%; with SW-620 colon, 93.4%; with MCF7 breast it was 104%; in the assay on HCT-116 colon, 97%; with HCC-2998 colon, 98.6%; in the assay on KM12 colon it was 105%.
As for `C#CCn1cnc2c(Nc3cccc(NC(=O)C=C)c3)ncnc21`, the growth with SR leukemia is 68.5%; with RPMI-8226 leukemia, 81.9%; with OVCAR-8 ovarian it was 76.2%; with OVCAR-5 ovarian it was 82%; with OVCAR-4 ovarian, 86.6%; in the assay on SK-OV-3 ovarian, 73.5%. Further, the growth with IGROV1 ovarian was 74.8%; in the assay on OVCAR-3 ovarian, 88.5%; in the assay with HS 578T breast it was 74.5%; with NCI/ADR-RES ovarian, 92.5%; with T-47D breast it was 72%; with BT-549 breast, 71.5%. For the same molecule, the growth is 82.6% in the assay with MDA-MB-435 melanoma; 99.6% in the assay with SW-620 colon; 80.1% with MCF7 breast; 85.1% in the assay with HCT-116 colon; 105% in the assay with HCC-2998 colon; 96.3% with KM12 colon.
With `COc1ccc(/C(C)=C(/c2ccc(OCCCN(C)C)cc2)c2ccc(OC(=O)Cc3ccccc3)cc2)cc1`, the growth in the assay with SR leukemia was -0.597% (active); with RPMI-8226 leukemia it was 48.1%; in the assay on OVCAR-8 ovarian, 87.6%; with OVCAR-5 ovarian, 85.2%; in the assay on OVCAR-4 ovarian, 87.9%; in the assay on SK-OV-3 ovarian, 73.4%. The growth in the assay on IGROV1 ovarian is 95%; with OVCAR-3 ovarian, 81.2%; with HS 578T breast, 56.5%; in the assay with NCI/ADR-RES ovarian, 85.1%; in the assay on T-47D breast, 38.2%; in the assay on BT-549 breast, 76.5%. The growth with MDA-MB-435 melanoma is 71.9%; with SW-620 colon, 91.8%; in the assay with MCF7 breast, 25.4%; in the assay on HCT-116 colon, 57.4%; in the assay with HCC-2998 colon it was 86.7%; in the assay with KM12 colon it was 73.9%.
For `CCN1C(=O)N(CC)C2C1NN=c1s/c(=C\c3cccc([N+](=O)[O-])c3)c(=O)n12` (stereo not drawn), the growth in the assay with SR leukemia was 12.7%; with RPMI-8226 leukemia it was 22.8%; in the assay with OVCAR-8 ovarian, 6.8% (active); with OVCAR-5 ovarian, 33%; in the assay on OVCAR-4 ovarian, 51.1%; with SK-OV-3 ovarian, 38.3%. For the same molecule, the growth in the assay on IGROV1 ovarian was 22.6%; with OVCAR-3 ovarian it was 1.4% (active); with HS 578T breast, 17.6%; with NCI/ADR-RES ovarian it was 9.2% (active); with T-47D breast, 59.3%; in the assay with BT-549 breast it was 12.5%. Moreover, the growth with MDA-MB-435 melanoma was -30.4% (active); in the assay with SW-620 colon, 21.1%; in the assay with MCF7 breast it was 17.1%; with HCT-116 colon, 11%; in the assay with HCC-2998 colon it was 15.9%; in the assay with KM12 colon it was 12.1%.

These data come from PubChem BioAssay (NCI).
